Laboratory results: PubChem BioAssay
The source made the active and inactive calls.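 How the source made its calls, unless noted: active means visually confirmed hit in the image check and inhibition above 20%; inconclusive means visually confirmed hit but inhibition not above 20%; inactive means no visual hit in the image check.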

Experiments:
[1] = inhibitors of TNFa-induced NFkB p65 translocation, primary screen, imaging, HUVEC, MLSMR starter and 10KST1 sets (AID 438;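 active means inhibition above 20% together with a positive visual image hit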;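 further: compound added about 3h40 before a 20 min TNFalpha stimulation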;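 on inhibition: signal is the nuclear over cytoplasmic p65 intensity ratio per well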); conditions: HUVEC TNFa-induced p65 nuclear translocation; cell count: measured here: nuclei count (cytotoxicity indicator), at 2.08 µM; inhibition: at 2 µM, stronger effect = higher value, 0% TNFa-plus-vehicle, 100% no-TNFa wells
[2] = inhibitors of mutant huntingtin aggregation, primary screen, imaging, exon1htt(103Q)mCFP cells, high-content imaging (AID 483;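 active means visual image review flags a hit and inhibition of aggregation exceeds 20%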;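 further: compound exposure lasted 3 days before fixation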;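 on nuclei count: percent of the per-plate median nuclei count of sample wells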); conditions: exon1htt(103Q)mCFP cell line, aggregate imaging, at 2 µM; inhibition of aggregation: stronger effect = higher value; nuclei count: measured here: cell count, toxicity
[3] = inhibitors of E-selectin induction by TNFa, primary screen, imaging, HUVEC, immunofluorescence, MLSMR starter and 10KST1 sets (AID 487); conditions: HUVEC TNFalpha-induced E-selectin immunofluorescence imaging, at 2 µM; inhibition: stronger effect = higher value; nuclei count: measured here: cell number, toxicity;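 on inhibition: signal is fraction of cell area covered by stained E-selectin grains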;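 on nuclei count: 100% = median nuclei count of all wells on the same plate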
[4] = biological target: Voltage-gated potassium channel subunit beta-2 (Rattus norvegicus) (UniProt P62483); assay: KvBeta enzyme negative modulators, primary screen, biochemical, NADPH fluorescence (AID 622;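 active means fluorescence slope higher than the sample average by over 3 SD, cut at about -0.22 in these data, passing the limit was not always enough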;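 further: slope of raw intensity against log time taken from 70 to 1610 s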); conditions: recombinant KvBeta, 4-cyanobenzaldehyde reduction, at 10 µM, stronger effect = higher value
[5] = biological target: Voltage-gated potassium channel subunit beta-2 (Rattus norvegicus) (UniProt P62483); assay: KvBeta positive modulators, primary screen, biochemical, NADPH fluorescence (AID 623;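 active means NADPH fluorescence slope more negative than the mean of all samples by about 3 SD, 99.7% confidence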;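 further: fluorescence intensity change per second fitted from 20 to 320 s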); conditions: Recombinant KvBeta, NADPH fluorescence decrease slope, 10 min; at 10 µM; stronger effect = lower value
[6] = biological target: Alpha-2C adrenergic receptor (Homo sapiens) (UniProt P18825); assay: modulators of alpha2C/GIRK thallium flux, primary screen, cell-based, HEK293 alpha2C/GIRK1/2 (AID 624;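 active means fluorescence slope after compound addition differing from the mean of all screened samples at 99.7% confidence, in either direction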;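 further: slope of fluorescence ratio to pre-addition baseline per second over 15 to 24 s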); conditions: thallium flux BTC fluorescence, at 10 µM, actives lie on both sides
[7] = inhibitors of Sendai virus-induced IRF3 signaling, primary screen, TLR/RLR signaling modifier project, cell-based, Sendai virus stimulus, luciferase, 10K MLSCN set (AID 602276;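 active means inhibition at or above 50% at 10 µM; inactive means inhibition below 50%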;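 further: firefly luciferase from ISG56 promoter only with Renilla not read in this screen; 0% = Sendai virus plus DMSO and 100% = medium plus DMSO without virus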); conditions: HEK293 RL24 IRF3 luciferase reporter, at 10 µM, stronger effect = higher value
[8] = inhibitors of poly I:C-induced TLR3 signaling, primary screen, cell-based, poly I:C stimulus, luciferase, 10K MLSCN set (AID 602277;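 active means inhibition of the reporter signal at or above 50%; inactive means inhibition below 50%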); conditions: HEK293-TLR3 RL24 IRF3 luciferase reporter, at 10 µM, stronger effect = higher value

Chain of Alpha-2C adrenergic receptor (Homo sapiens) (P18825 whole entry, looked up): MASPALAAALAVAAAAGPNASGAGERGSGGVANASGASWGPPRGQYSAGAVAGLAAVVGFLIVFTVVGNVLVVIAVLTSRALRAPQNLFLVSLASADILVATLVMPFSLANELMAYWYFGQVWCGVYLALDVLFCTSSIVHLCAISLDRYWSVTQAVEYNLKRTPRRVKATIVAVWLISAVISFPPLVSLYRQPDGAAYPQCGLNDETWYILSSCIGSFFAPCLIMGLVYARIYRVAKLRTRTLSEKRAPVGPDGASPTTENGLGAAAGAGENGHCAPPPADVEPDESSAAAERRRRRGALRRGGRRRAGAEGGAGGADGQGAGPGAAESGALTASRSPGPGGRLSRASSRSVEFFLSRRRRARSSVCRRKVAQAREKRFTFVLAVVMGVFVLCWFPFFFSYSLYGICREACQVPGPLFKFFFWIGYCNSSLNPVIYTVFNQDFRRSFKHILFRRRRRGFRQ
Chain of Voltage-gated potassium channel subunit beta-2 (Rattus norvegicus) (P62483 whole entry, looked up): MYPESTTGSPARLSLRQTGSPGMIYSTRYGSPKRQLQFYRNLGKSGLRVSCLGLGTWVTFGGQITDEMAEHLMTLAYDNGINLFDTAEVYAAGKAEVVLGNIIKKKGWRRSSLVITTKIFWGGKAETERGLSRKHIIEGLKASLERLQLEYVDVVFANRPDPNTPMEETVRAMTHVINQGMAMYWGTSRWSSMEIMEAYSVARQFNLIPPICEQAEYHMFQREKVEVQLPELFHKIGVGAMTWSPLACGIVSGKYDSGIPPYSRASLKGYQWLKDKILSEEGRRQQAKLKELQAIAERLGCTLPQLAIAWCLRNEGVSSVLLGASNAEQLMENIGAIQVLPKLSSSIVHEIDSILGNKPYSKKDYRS

SMILES	cell count [1]	inhibition [1]	inhibition of aggregation [2]	nuclei count [2]	inhibition [3]	nuclei count [3]	fluorescence slope [4]	NADPH fluorescence slope [5]	slope [6]	inhibition [7]	inhibition [8]
COC(=O)c1cc2ccsc2n1CC(=O)Nc1cc(C)cc(C)c1	510	-9.5% (inactive)	-2.7% (inactive)	115%	-22.5% (inactive)	109%	-0.374 (inactive)	9.4e-06 (inactive)	0.0119 (inactive)	-21% (inactive)	-31% (inactive)
COc1ccc(-c2cc(N3CCCC3)n3ncnc3n2)cc1	640	11.9% (inactive)	7.3% (inactive)	118%	-3.2% (inactive)	102%	-0.473 (inactive)	-2.2e-05 (inactive)	0.00575 (inactive)	-11.3% (inactive)	-11.7% (inactive)
CN(C)S(=O)(=O)N1CCN(c2cccc(Cl)c2)CC1	411	-0.2% (inactive)	16.9% (inactive)	87.3%	-14.6% (inactive)	99.2%	-0.514 (inactive)	7.3e-06 (inactive)	0.00363 (inactive)	10.3% (inactive)	20.7% (inactive)
O=C(CCn1c(=O)sc2ccccc21)NCc1ccc2c(c1)OCO2	294	-11.1% (inactive)	15.6% (inactive)	92.7%	-28.3% (inactive)	115%	-0.353 (inactive)	-5.2e-05 (inactive)	0.00437 (inactive)	-17% (inactive)	-12.6% (inactive)
Cc1cc2c(c(=O)o1)C(C13C=CC(CC1)C3)C(C#N)=C(N)O2 (stereo not drawn)	326	5.3% (inactive)	-3.9% (inactive)	102%	-56.1% (inactive)	118%	-0.499 (inactive)	-5.8e-05 (inactive)	0.0051 (inactive)	5.92% (inactive)	13.6% (inactive)
O=C(CSc1nc2ccccc2nc1SCC(=O)N1CCOCC1)N1CCOCC1	473	7.6% (inactive)	11.3% (inactive)	93.3%	-239% (inactive)	115%	-0.354 (inactive)	-4.2e-05 (inactive)	0.00548 (inactive)	9.88% (inactive)	27.5% (inactive)
Cc1cc(C)c(OCC(=O)Nc2cccc(O)c2)cc1C	252	-14.9% (inactive)	46.4% (active)	40.4%	-20.3% (inactive)	102%	-0.44 (inactive)	-8.2e-06 (inactive)	0.0065 (inactive)	16.6% (inactive)	11.6% (inactive)
Cc1[nH]nc2c1C(C1CC=CCC1)C(C#N)=C(N)O2 (stereo not drawn)	424	6.7% (inactive)	-6.7% (inactive)	99.5%	-127% (inactive)	117%	-0.459 (inactive)	8.5e-06 (inactive)	0.00356 (inactive)	-0.754% (inactive)	40.2% (inactive)
COCCNC(=O)CN1CCN(Cc2cccc(Cl)c2)C1=O	752	-11.6% (inactive)	28.6% (inactive)	69.7%	-47.9% (inactive)	125%	-0.536 (inactive)	-4.6e-05 (inactive)	0.00677 (inactive)	6.1% (inactive)	16.8% (inactive)
CCOc1ccc(S(=O)(=O)Nc2cccc(Cl)c2)cc1	376	-2.9% (inactive)	-0.3% (inactive)	78.4%	-10.2% (inactive)	81.5%	-0.627 (inactive)	-2.5e-05 (inactive)	0.00349 (inactive)	38.8% (inactive)	34.1% (inactive)
CC1CCCC(N2CCN(C(=O)c3ccc(F)cc3)CC2)C1 (stereo not drawn)	625	-1.3% (inactive)	-15.5% (inactive)	106%	-53.4% (inactive)	114%	-0.581 (inactive)	-4.9e-05 (inactive)	0.00721 (inactive)	2.84% (inactive)	43.9% (inactive)
CCCCCC(=O)N(CN1C(=O)CCC1=O)c1ccccc1	806	5.4% (inactive)	-9.8% (inactive)	100%	21.6% (inactive)	111%	-0.283 (inactive)	-4e-05 (inactive)	0.00618 (inactive)	9.92% (inactive)	13.3% (inactive)
CN(C)CCCN1C(=O)c2oc3ccc(Cl)cc3c(=O)c2C1c1cccnc1 (stereo not drawn)	611	-3.3% (inactive)	-16.3% (inactive)	112%	-27% (inactive)	122%	-0.546 (inactive)	-5.3e-05 (inactive)	0.00766 (inactive)	13.5% (inactive)	39% (inactive)
COc1ccccc1C1/C(=C(/O)c2ccccc2)C(=O)C(=O)N1CC(C)C (stereo not drawn)	430	-3.3% (inactive)	-2% (inactive)	112%	-43.1% (inactive)	124%	-0.629 (inactive)	-2.2e-05 (inactive)	0.00652 (inactive)	11.4% (inactive)	20.6% (inactive)
COCCCNC(=O)CC1Oc2ccccc2NC1=O (stereo not drawn)	762	0% (inactive)	13.4% (inactive)	87.3%	-48.7% (inactive)	112%	-0.54 (inactive)	-5.2e-05 (inactive)	0.00685 (inactive)	14.8% (inactive)	33.9% (inactive)
Cc1cc(C(=O)CSCCCn2c(=O)[nH]c3ccccc32)c(C)n1C	494	-3.3% (inactive)	28.4% (inactive)	84.7%	-68.3% (inactive)	113%	-0.604 (inactive)	-9.1e-06 (inactive)	0.00689 (inactive)	-10.6% (inactive)	-5.21% (inactive)
COc1ccc(-c2nc(CCNC(=O)c3ccco3)cs2)cc1OC	696	-9.6% (inactive)	-8.9% (inactive)	102%	-4% (inactive)	114%	-0.524 (inactive)	-2.4e-05 (inactive)	0.00779 (inactive)	22.7% (inactive)	-5.2% (inactive)
COc1ccc(NC(=O)C2CCCCN2S(=O)(=O)c2ccc(F)cc2)cc1 (stereo not drawn)	630	3.7% (inactive)	27.3% (inactive)	76.6%	-67.7% (inactive)	105%	-0.584 (inactive)	-2.4e-05 (inactive)	0.00664 (inactive)	15.6% (inactive)	42.2% (inactive)
O=C(NCc1ccc2c(c1)OCO2)C1CCC(CNc2c(N3CCCCC3)c(=O)c2=O)CC1 (stereo not drawn)	579	6.8% (inactive)	2.3% (inactive)	109%	11.9% (inactive)	104%	-0.595 (inactive)	-4.4e-05 (inactive)	0.00656 (inactive)	7.38% (inactive)	24.7% (inactive)
CCOC(=O)c1ccc(NC(=O)CSc2nnc(COc3ccccc3)n2C)cc1	393	2.5% (inactive)	-6.7% (inactive)	97.5%	-25.8% (inactive)	122%	-0.455 (inactive)	-5e-05 (inactive)	0.00289 (inactive)	-1.67% (inactive)	29% (inactive)
Cn1c(=N)c(S(=O)(=O)c2ccccc2)cc2c(=O)n3ccccc3nc21	442	-5.1% (inactive)	-1.9% (inactive)	114%	-85.8% (inactive)	235%	-0.517 (inactive)	-9.2e-06 (inactive)	0.00488 (inactive)	-14.3% (inactive)	-10.5% (inactive)
O=C(O)c1[nH]c2ccc(Cl)cc2c1CC(=O)N1CCN(C(=O)c2ccco2)CC1	374	-0.5% (inactive)	-8.5% (inactive)	99.6%	-73.3% (inactive)	103%	-0.401 (inactive)	-3.1e-05 (inactive)	0.003 (inactive)	7.71% (inactive)	0.844% (inactive)
O=c1c2ccccc2nc(SCc2nc(-c3ccccc3)no2)n1-c1ccc(F)cc1	719	-5.5% (inactive)	-12.6% (inactive)	128%	-58.2% (inactive)	114%	-0.538 (inactive)	-3.3e-05 (inactive)	0.00951 (inactive)	13.8% (inactive)	39.7% (inactive)
Cc1ccc(S(=O)(=O)N2CCCC(C(=O)NC3=NCCS3)C2)cc1 (stereo not drawn)	306	7.4% (inactive)	-0.7% (inactive)	111%	-27.5% (inactive)	106%	-0.601 (inactive)	-3.9e-05 (inactive)	0.00373 (inactive)	14.7% (inactive)	13.5% (inactive)
CC1(C)CC(=O)C=C(NCCN2CCN(C(=O)Nc3ccccc3)CC2)C1	730	-5.8% (inactive)	0% (inactive)	99.6%	-2.1% (inactive)	109%	-0.412 (inactive)	-4.4e-05 (inactive)	0.0067 (inactive)	-1.55% (inactive)	-0.835% (inactive)
Cc1ccc2nc3c(cc(C(=O)NCC4CCCO4)n3C)c(=O)n2c1 (stereo not drawn)	405	9.7% (inactive)	2.7% (inactive)	111%	-25.5% (inactive)	114%	-0.0813 (active)	-3.2e-06 (inactive)	0.00481 (inactive)	-21.8% (inactive)	-39.8% (inactive)
Cc1ccnc(NS(=O)(=O)c2ccc(NC(=O)Cc3cccs3)cc2)n1	301	6.3% (inactive)	0.7% (inactive)	67%	-83.5% (inactive)	104%	-0.408 (inactive)	6.5e-05 (inactive)	0.00546 (inactive)	-4.32% (inactive)	-12.1% (inactive)
Cc1c(C(=O)NCc2ccoc2)oc2ccc3c(c12)C(=O)CC(C)(C)O3	214	7.4% (inactive)	-2.1% (inactive)	78.2%	7.9% (inactive)	103%	-0.531 (inactive)	1.8e-05 (inactive)	0.00522 (inactive)	-46% (inactive)	-231% (inactive)
